Source: PubChem BioAssay (National Center for Advancing Translational Sciences (NCATS))
ATXN2 expr inh: inhibitors of ATXN2 expression; AID 1745845; HEK-293 ATXN2-luciferase reporter, luminescence, 24 h; Potency, µM (series often up to 57 µM), without a hit: top-dose activity change, negative = inhibition, usual class: inhibitors; hit rate 0.72% among 360,000; further: potency means the concentration at half of the fitted maximal effect; on the % scale 0 is the no-effect control and ±100 the full control effect; nearly all actives have a fitted effect of over 55% in size
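ATXN2-luciferase reporter cells (luciferase flanked by upstream and downstream ATXN2 gene portions) were treated 24 h at 37 °C with compounds at up to 57 uM. SteadyGlo luminescence gave expression; GF-AFC fluorescence gave viability.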
ATXN viability: reduces viability in counter-screen for ATXN expression inhibitors; Potency, µM (top dose mostly 56.7 µM), usual class: cytotoxic; hit rate 0.49% among 400,000; S2 cells (HEK-293 line with an ATXN2-luciferase reporter) viability, CellTiter-Fluor protease fluorescence, 24 h; further: potency means the concentration at half of the fitted maximal effect; nearly all actives have a fitted effect of over 40% in size
DRD3 agonist: agonists of human D3 dopamine receptor. D3R DiscoveRx beta-arrestin cells, luminescence, 90 min. max activation, %. hit rate 0.58% among 410,000. P35462. AID 652048; in the data active means max activation above about 30%; further: 0% is about no effect
Target sequence (P35462 whole entry, looked up): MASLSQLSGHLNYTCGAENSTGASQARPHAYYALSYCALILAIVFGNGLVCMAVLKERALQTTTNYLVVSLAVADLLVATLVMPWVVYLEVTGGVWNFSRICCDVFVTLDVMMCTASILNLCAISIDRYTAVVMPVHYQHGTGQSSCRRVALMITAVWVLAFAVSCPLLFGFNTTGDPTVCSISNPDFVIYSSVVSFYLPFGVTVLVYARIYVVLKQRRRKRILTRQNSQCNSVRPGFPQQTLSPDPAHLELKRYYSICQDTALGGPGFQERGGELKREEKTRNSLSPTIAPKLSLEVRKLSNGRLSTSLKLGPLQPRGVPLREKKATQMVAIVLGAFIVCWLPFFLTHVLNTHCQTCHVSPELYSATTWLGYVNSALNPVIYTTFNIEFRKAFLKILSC
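Cells at 1500/well, incubated overnight, then treated with pinned compounds (dopamine as control) for 90 min at 37 degrees C. DiscoveRx reagent added for 30 - 60 minutes at room temperature; luminescence read.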
DRD3 antagonist: blocks the human D3 dopamine receptor; hit rate 2.5% among 360,000; max response, negative = inhibition, %; D3R cells, DiscoveRx beta-arrestin luminescence, antagonist mode; active compounds read low; AID 652054; in the data active means max response below about -50%; inconclusive means no clear call, values can overlap the other calls; further: on the % scale 0 is the no-effect control and ±100 the full control effect
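Cells expressing the human receptor were seeded at 1500 cells/well, incubated overnight at 37 degrees C in 5% CO2, then exposed to library compounds with dopamine controls for 90 minutes at 37 degrees C before luminescent detection.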
HepG2 tox: kills HepG2 cells in TGF-b inhibitor counter-screen. HepG2 CAGA-GFP viability, ATP luminescence, 18 h. Potency, µM (series often up to 46.1 µM), inactives show at the top dose activity change, negative = cytotoxicity, hits mostly cytotoxic. hit rate 0.76% among 410,000; further: potency means the concentration at half of the fitted maximal effect
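CellTiter-Glo luminescence gave cytotoxicity after 18 hours at 37 degrees C. The cells were HepG2 CAGA-GFP in 1% FBS DMEM, stimulated with 500 pg/mL TGF-beta after compound addition. %Activity was normalised to no-cell wells (complete cell-killing) and DMSO (no toxicity), and curves were fitted and classified.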
TGFb inhibitor: inhibitors of TGF-b signaling. HepG2 CAGA-GFP TGF-b/SMAD3 reporter, GFP fluorescence, 18 h; TGF-beta stimulated, 500 pg/mL final. Potency, µM (highest dose often 46.1 µM), inactives show top-dose activity, negative = inhibition, usual class: inhibitors. hit rate 1.2% among 410,000. AID 588855; further: potency means the concentration at half of the fitted maximal effect; on the % scale 0 is the no-effect control and ±100 the full control effect; nearly all actives have a fitted effect of over 65% in size
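Inhibition of TGF-beta-driven CAGA-GFP reporter expression in HEPG2 cells is measured by cellular GFP fluorescence after 18 h stimulation with 500 pg/mL recombinant TGF-beta in 1% FBS medium at 37 degrees C.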
The depositor's hits bear a star; i = inactive; ? = inconclusive; / = no result given; [ ] = remark or other dose. Compounds with a hit are over-represented: about 4.7% of the library has one in this group of screens. Unless noted, the call rests on the fitted dose curve; in most records, active means well fitted curve in the direction sought with a large enough effect; inconclusive means small, poorly fitted or top-dose-only effect, or another doubt; inactive means no such curve, though single readings can be large; an effect the other way counts as inactive or inconclusive.

SMILES	ATXN2 expr inh	ATXN viability	DRD3 agonist	DRD3 antagonist	HepG2 tox	TGFb inhibitor
O=C(c1cccc(F)c1)N(Cc1cc2cc3c(cc2nc1N1CCOCC1)CCC3)CC1CCCO1 (stereo unspecified)	/	i	/	/	/	/
COc1ccccc1CNc1nc(NCc2ccccc2F)c2sccc2n1	?	?	15	57	-121%	13µM*
CCCCN1CC(c2nc3ccccc3n2CCCCOc2ccccc2C)CC1=O (stereo unspecified)	-24%	?	-15	/	18µM*	?
Nc1c(C(=O)c2ccccc2)sc(Nc2ccc(Cl)c(Cl)c2)c1C(=O)Nc1ccccc1	?	/	2	/	7.9µM*	?
COc1ccccc1N1CCN(S(=O)(=O)c2cccs2)CC1	2%	i	-1	-7	-10%	2%
NC(=S)N/N=C\c1ccccc1OCc1ccccc1	-14%	i	-5	-54*	-59%	?
CCN1CCN(CCCNC(=O)c2ccc3c(c2)NC(=O)/C(=C\c2cccc(C)c2)S3)CC1	/	?	-1	-5	13µM*	?
CCOC(=O)c1cccc(NC(=O)/C=C/c2cccc([N+](=O)[O-])c2)c1	-14%	i	2	-12	1%	2%
CC(C)c1ccc(NC(=O)C2CCN(S(=O)(=O)c3ccc(Br)s3)CC2)cc1	-9%	i	8	/	-18%	-9%
CC(C)c1ccc(OCC(=O)NC2CC(C)(C)NC(C)(C)C2)c(Br)c1	-17%	i	9	7	11µM*	?
Cc1c(Cl)cccc1-n1ncc(C(=O)N2CCc3ccccc3C2)c1C1CCN(C(=O)OC(C)(C)C)CC1	2%	i	8	/	-4%	-17%
Cc1ccc(OCC(O)CN2CCN(CC(O)COC(C)C)CC2)c(C(C)(C)C)c1 (stereo unspecified)	-24%	i	-51	?	-40%	35%
Cc1cccc(-c2[nH]c(C(C)(C)C)nc2-c2ccc3nccnc3c2)n1	27µM*	/	/	/	/	/
COc1ccc(/C=C2\C(=O)ON=C2c2ccccc2)cc1	?	20µM*	-10	-3	-43%	-30%
O=C(CCC(=O)N1CCOc2ccc(Cl)cc21)NCCCN1CCOCC1	7%	i	-8	5	5%	3%
Cc1noc(NS(=O)(=O)c2ccc(NC(=O)Nc3ccc(Cl)c(Cl)c3)cc2)c1C	5%	i	5	-77*	-30%	-2%
Cc1nc(SCC(=O)NCC2CCCO2)c2c3c(sc2n1)CCCC3 (stereo unspecified)	3%	?	7	1	-12%	?
CC(C)N1CCC2(CC1)N=C(c1ccc3c(c1)OCO3)CC(c1cc(Cl)ccc1O)N2 (stereo unspecified)	?	?	-4	0	11µM*	?
O=c1oc2ccccc2c(Cl)c1CN1CCCCC1	?	?	-21	-76*	-28%	-25%
CCN(N=O)c1ccc(/C=C/c2ccnc3ccccc23)cc1	/	/	/	/	-33%	-21%
O=C(NC1CCCCC1)c1ccc(CSc2nc3ccncc3n2Cc2ccccc2)cc1	-11%	?	-3	/	-39%	?
COc1ccccc1N1CCN(C[C@@H](O)COc2cccc3ccccc23)CC1	/	i	/	/	/	/
O=C(Nc1ccc(N2CCOCC2)cc1)c1cn2ccccc2n1	11µM*	i	-2	1	-23%	1%
COc1cnc(-c2ccccn2)nc1Oc1ccc(Cl)c2ccccc12	?	i	-7	-94*	-38%	-17%
COC(=O)CSc1nnc(-c2sc3ccccc3c2Cl)o1	22µM*	i	-6	-7	-14%	1%
SMILES	ATXN2 expr inh	ATXN viability	DRD3 agonist	DRD3 antagonist	HepG2 tox	TGFb inhibitor
CCCOC(=O)c1cccc(Nc2nc(CCC)cc(=O)[nH]2)c1	?	?	17	/	-58%	?
CCCCOc1ccc(C(=O)NCC(c2ccc(Cl)cc2)N2CCOCC2)cc1 (stereo unspecified)	-25%	?	7	/	-21%	?
CC(C)CN(C[C@@H](OP(=O)(O)O)[C@H](Cc1ccccc1)NC(=O)O[C@H]1CCOC1)S(=O)(=O)c1ccc(N)cc1	/	/	-1	/	/	/
Cc1ccsc1C(=O)C1CCCN(Cc2cc(F)ccc2-n2cccn2)C1 (stereo unspecified)	?	i	-18	-62*	-7%	-9%
CCCc1c(C(=O)N/N=C(\C)c2ccccn2)nnn1-c1nonc1N	/	i	-13	-85*	10µM*	-1%
CCc1c(C)nc2c(-c3ccccc3)c(C)[nH]n2c1=O	-3%	i	-10	-21	-17%	-1%
Cc1ccc(C)c(CN2C(=O)c3ccccc3S(=O)c3ccc(C(=O)NCc4ccccc4)cc32)c1 (stereo unspecified)	1%	i	-14	/	2%	8%
COc1cc(OC)c(NC(=O)C2CCCN(c3ncnc4c3nc3n4CCCCC3)C2)cc1Cl (stereo unspecified)	6%	i	-18	/	9%	8%
Cc1cc(/C=N/NC(=O)c2ccc(O)cc2)c(C)n1C1CC1	-8%	i	-3	-54*	-3%	1%
C[C@H](O)C#Cc1ccc2c(c1)O[C@@H](CN(C)Cc1ccc(-c3ccccc3)cc1)[C@H](C)CN([C@@H](C)CO)S2(=O)=O	20µM*	16µM*	3	27	7.1µM*	?
CCc1ccc2c(c1)NC(=O)C2(C)Cc1ccc(C(F)(F)F)o1 (stereo unspecified)	?	?	-4	11	-42%	?
COc1ccc(OCCCNCCc2ccccc2)cc1	-11%	i	-27	-52*	0%	0%
CCc1cccc(OCCn2ccnc2)c1	-28%	i	-7	?	7%	5%
COc1ccc(-c2cccc(NS(=O)(=O)c3cc(C)c(Cl)cc3C)c2)nn1	-22%	i	0	/	11µM*	?
CCN1CNC(=S)N(CCc2ccccc2)C1	-12%	i	8	-10	-1%	7%
OC(COC(c1ccccc1)c1ccccc1)CN1CCc2ccccc2C1 (stereo unspecified)	-10%	i	-12	-54*	-28%	-7%
Oc1ccc(C2=Cc3ccc(O)cc3OC2)cc1	102%	/	/	/	/	/
